Of roughly 7,900 targets only a part is listed; those with a hit were picked by preference. About 0.6% of all pairs of compound and target were hits.
Key:
Experiment in all cases: log2 fold change, soluble protein after heating vs DMSO (PISA); higher = thermal stabilisation; K562 cells, 10 uM, 30 min; active = over 0.2 and 3.5 SD of the protein, either way, in both replicates (recomputed)
[1] = compound: COC1=CC=C(C=C1)CN2C=CC3=C2C=C(C=C3)C(=O)NO
In short: (§1)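 Thermal stability values are relative to control samples and come from duplicates. They are expressed as log2 fold changes. For measurement, K562 cells (2×10^6 cells/mL) received 10 μM compound for 30 min, and aliquots were heated for 3 min over 48°C-58°C, pooled, and extracted at 4°C in PBS with 0.5% NP-40. Soluble protein, the supernatant after 21,000xg for 90 min, was quantified by TMTpro 16plex LC-MS/MS with equalised channel sums.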

filanesib = compound: CON(C)C(=O)N1N=C(c2cc(F)ccc2F)S[C@@]1(CCCN)c1ccccc1 [filanesib]
In short: as §1

zotarolimus = compound: CO[C@H]1C[C@@H]2CC[C@@H](C)[C@@](O)(O2)C(=O)C(=O)N2CCCC[C@H]2C(=O)O[C@H]([C@H](C)C[C@@H]2CC[C@H](n3cnnn3)[C@H](OC)C2)CC(=O)[C@H](C)/C=C(\C)[C@@H](O)[C@@H](OC)C(=O)[C@H](C)C[C@H](C)/C=C/C=C/C=C/1C [zotarolimus]
In short: as §1

idasanutlin = compound: COc1cc(C(=O)O)ccc1NC(=O)[C@@H]1N[C@@H](CC(C)(C)C)[C@](C#N)(c2ccc(Cl)cc2F)[C@H]1c1cccc(Cl)c1F [idasanutlin]
In short: as §1

alisertib = compound: COc1cc(Nc2ncc3c(n2)-c2ccc(Cl)cc2C(c2c(F)cccc2OC)=NC3)ccc1C(=O)O [alisertib]
In short: as §1

[2] = compound: COc1cc2nc(-c3cc(F)ccc3O)nc(N[C@@H]3CNC[C@H]3C(C)(C)O)c2cc1OC
In short: as §1

gefitinib = compound: COc1cc2ncnc(Nc3ccc(F)c(Cl)c3)c2cc1OCCCN1CCOCC1 [gefitinib]
In short: as §1

[3] = compound: COc1cccc2cc(-c3nc([C@H]4CC[C@H](C(=O)O)CC4)n4ncnc(N)c34)[nH]c12
In short: as §1

lapatinib = compound: CS(=O)(=O)CCNCc1ccc(-c2ccc3ncnc(Nc4ccc(OCc5cccc(F)c5)c(Cl)c4)c3c2)o1 [lapatinib]
In short: as §1

pictilisib = compound: CS(=O)(=O)N1CCN(Cc2cc3nc(-c4cccc5[nH]ncc45)nc(N4CCOCC4)c3s2)CC1 [pictilisib]
In short: as §1

[4] = compound: CS(=O)(=O)c1ccc(-c2cnc(N)c(C(=O)Nc3ccccc3)n2)cc1
In short: as §1

crizotinib = compound: C[C@@H](Oc1cc(-c2cnn(C3CCNCC3)c2)cnc1N)c1c(Cl)ccc(F)c1Cl [crizotinib]
In short: as §1

[5] = compound: C[C@@H]1COCCN1C2=NC(=NC(=C2)C3(CC3)S(=O)(=O)C)C4=C5C=CNC5=CC=C4
In short: as §1

[6] = compound: C[C@H](C1=CC=C(C=C1)C(=O)NC2=C3C=CNC3=NC=C2)N
In short: as §1

duvelisib = compound: C[C@H](Nc1ncnc2nc[nH]c12)c1cc2cccc(Cl)c2c(=O)n1-c1ccccc1 [duvelisib]
In short: as §1

gandotinib = compound: Cc1cc(Nc2cc(CN3CCOCC3)c3nc(C)c(Cc4ccc(Cl)cc4F)n3n2)n[nH]1 [gandotinib]
In short: as §1

tozasertib = compound: Cc1cc(Nc2cc(N3CCN(C)CC3)nc(Sc3ccc(NC(=O)C4CC4)cc3)n2)n[nH]1 [tozasertib]
In short: as §1

[7] = compound: Cc1cc(SCc2sc(-c3ccc(C(F)(F)F)cc3)nc2C)ccc1OCC(=O)O
In short: as §1

doramapimod = compound: Cc1ccc(-n2nc(C(C)(C)C)cc2NC(=O)Nc2ccc(OCCN3CCOCC3)c3ccccc23)cc1 [doramapimod]
In short: as §1

ispinesib = compound: Cc1ccc(C(=O)N(CCCN)[C@@H](c2nc3cc(Cl)ccc3c(=O)n2Cc2ccccc2)C(C)C)cc1 [ispinesib]
In short: as §1

Measured: log2 fold change

MUL1 (UniProt Q969V5)
Chain of UniProt Q969V5 (Q969V5 whole entry, looked up): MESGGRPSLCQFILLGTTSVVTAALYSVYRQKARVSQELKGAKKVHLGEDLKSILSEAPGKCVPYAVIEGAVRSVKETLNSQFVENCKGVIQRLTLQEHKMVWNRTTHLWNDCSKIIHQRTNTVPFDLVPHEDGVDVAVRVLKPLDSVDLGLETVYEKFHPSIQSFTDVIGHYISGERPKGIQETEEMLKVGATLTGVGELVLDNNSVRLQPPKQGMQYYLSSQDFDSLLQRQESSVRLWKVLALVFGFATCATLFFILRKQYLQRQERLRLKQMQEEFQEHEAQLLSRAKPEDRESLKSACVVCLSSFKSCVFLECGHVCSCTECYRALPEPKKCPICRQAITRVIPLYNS
inactive: [1] -0.044 | filanesib 0.042 | zotarolimus -0.064 | idasanutlin -0.052 | alisertib 0.069 | [2] -0.05 | gefitinib 0.017 | [3] -0.08 | lapatinib 0.006 | pictilisib 0.006 | [4] -0.023 | crizotinib 0.038 | [5] 0.078 | [6] -0.006 | duvelisib -0.042 | gandotinib -0.018 | tozasertib 0.083 | [7] -0.02 | doramapimod 0.056 | ispinesib -0.01

MORF4L2 (UniProt Q15014)
active: [5] -0.275
inactive: [1] -0.149 | filanesib 0.146 | zotarolimus -0.044 | idasanutlin 0.045 | alisertib -0.066 | [2] -0.085 | gefitinib -0.048 | [3] -0.074 | lapatinib 0.03 | pictilisib -0.063 | [4] -0.085 | crizotinib 0.013 | [6] 0.053 | duvelisib -0.201 | gandotinib 0.085 | tozasertib -0.007 | [7] -0.012 | doramapimod 0.035 | ispinesib 0.011

NMT2 (UniProt O60551)
inactive: [1] -0.064 | filanesib -0.018 | zotarolimus 0.019 | idasanutlin -0.062 | alisertib -0.096 | [2] 0.082 | gefitinib -0.069 | [3] -0.046 | lapatinib -0.047 | pictilisib 0.087 | [4] 0.043 | crizotinib -0.187 | [5] 0.059 | [6] 0.018 | duvelisib 0.038 | gandotinib 0.013 | tozasertib 0.042 | [7] 0.023 | doramapimod -0.013 | ispinesib -0.167

NAA38 isoform 2 (UniProt Q9BRA0)
Chain of UniProt Q9BRA0 (Q9BRA0 whole entry, looked up): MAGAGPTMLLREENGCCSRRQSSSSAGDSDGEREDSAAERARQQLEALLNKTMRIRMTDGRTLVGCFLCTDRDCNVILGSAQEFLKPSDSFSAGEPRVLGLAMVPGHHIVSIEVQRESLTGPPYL
inactive: [1] 0.033 | filanesib -0.014 | zotarolimus 0.001 | idasanutlin -0.045 | alisertib 0.044 | [2] -0.005 | gefitinib 0.02 | [3] 0.052 | lapatinib 0.062 | pictilisib 0.023 | [4] 0.012 | crizotinib -0.052 | [5] 0.099 | [6] 0.018 | duvelisib 0.124 | gandotinib -0.004 | tozasertib -0.013 | [7] 0.015 | doramapimod -0.02 | ispinesib -0.064

MXRA7 (UniProt P84157)
Chain of UniProt P84157 (P84157 whole entry, looked up): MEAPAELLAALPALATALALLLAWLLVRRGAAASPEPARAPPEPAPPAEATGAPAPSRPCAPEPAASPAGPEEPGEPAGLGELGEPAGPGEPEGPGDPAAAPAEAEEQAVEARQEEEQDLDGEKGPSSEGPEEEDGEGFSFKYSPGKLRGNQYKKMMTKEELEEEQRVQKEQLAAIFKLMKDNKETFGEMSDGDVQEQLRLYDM
inactive: [1] -0.248 | filanesib 0.135 | zotarolimus 0.023 | idasanutlin -0.066 | alisertib -0.017 | [2] -0.007 | gefitinib 0.058 | [3] 0.067 | lapatinib 0 | pictilisib -0.053 | [4] 0.043 | crizotinib -0.012 | [5] 0.051 | [6] -0.138 | duvelisib -0.069 | gandotinib -0.122 | tozasertib 0.005 | [7] 0.047 | doramapimod 0.035 | ispinesib 0.103

NANS (UniProt Q9NR45)
inactive: [1] -0.11 | filanesib -0.115 | zotarolimus 0.017 | idasanutlin -0.045 | alisertib -0.008 | [2] -0.017 | gefitinib -0.057 | [3] -0.017 | lapatinib -0.005 | pictilisib -0.018 | [4] -0.074 | crizotinib 0.026 | [5] 0.052 | [6] -0.098 | duvelisib 0.02 | gandotinib -0.03 | tozasertib 0.043 | [7] 0.001 | doramapimod -0.006 | ispinesib 0.074

OAT (UniProt P04181)
active: ispinesib -0.233
inactive: [1] -0.028 | filanesib -0.183 | zotarolimus 0.03 | idasanutlin -0.054 | alisertib -0.025 | [2] -0.095 | gefitinib 0.011 | [3] 0.004 | lapatinib -0.076 | pictilisib 0.12 | [4] -0.003 | crizotinib -0.123 | [5] 0.053 | [6] -0.083 | duvelisib 0.032 | gandotinib -0.03 | tozasertib -0.102 | [7] 0.018 | doramapimod 0.037

NUP160 (UniProt Q12769)
Chain of UniProt Q12769 (Q12769 whole entry, looked up): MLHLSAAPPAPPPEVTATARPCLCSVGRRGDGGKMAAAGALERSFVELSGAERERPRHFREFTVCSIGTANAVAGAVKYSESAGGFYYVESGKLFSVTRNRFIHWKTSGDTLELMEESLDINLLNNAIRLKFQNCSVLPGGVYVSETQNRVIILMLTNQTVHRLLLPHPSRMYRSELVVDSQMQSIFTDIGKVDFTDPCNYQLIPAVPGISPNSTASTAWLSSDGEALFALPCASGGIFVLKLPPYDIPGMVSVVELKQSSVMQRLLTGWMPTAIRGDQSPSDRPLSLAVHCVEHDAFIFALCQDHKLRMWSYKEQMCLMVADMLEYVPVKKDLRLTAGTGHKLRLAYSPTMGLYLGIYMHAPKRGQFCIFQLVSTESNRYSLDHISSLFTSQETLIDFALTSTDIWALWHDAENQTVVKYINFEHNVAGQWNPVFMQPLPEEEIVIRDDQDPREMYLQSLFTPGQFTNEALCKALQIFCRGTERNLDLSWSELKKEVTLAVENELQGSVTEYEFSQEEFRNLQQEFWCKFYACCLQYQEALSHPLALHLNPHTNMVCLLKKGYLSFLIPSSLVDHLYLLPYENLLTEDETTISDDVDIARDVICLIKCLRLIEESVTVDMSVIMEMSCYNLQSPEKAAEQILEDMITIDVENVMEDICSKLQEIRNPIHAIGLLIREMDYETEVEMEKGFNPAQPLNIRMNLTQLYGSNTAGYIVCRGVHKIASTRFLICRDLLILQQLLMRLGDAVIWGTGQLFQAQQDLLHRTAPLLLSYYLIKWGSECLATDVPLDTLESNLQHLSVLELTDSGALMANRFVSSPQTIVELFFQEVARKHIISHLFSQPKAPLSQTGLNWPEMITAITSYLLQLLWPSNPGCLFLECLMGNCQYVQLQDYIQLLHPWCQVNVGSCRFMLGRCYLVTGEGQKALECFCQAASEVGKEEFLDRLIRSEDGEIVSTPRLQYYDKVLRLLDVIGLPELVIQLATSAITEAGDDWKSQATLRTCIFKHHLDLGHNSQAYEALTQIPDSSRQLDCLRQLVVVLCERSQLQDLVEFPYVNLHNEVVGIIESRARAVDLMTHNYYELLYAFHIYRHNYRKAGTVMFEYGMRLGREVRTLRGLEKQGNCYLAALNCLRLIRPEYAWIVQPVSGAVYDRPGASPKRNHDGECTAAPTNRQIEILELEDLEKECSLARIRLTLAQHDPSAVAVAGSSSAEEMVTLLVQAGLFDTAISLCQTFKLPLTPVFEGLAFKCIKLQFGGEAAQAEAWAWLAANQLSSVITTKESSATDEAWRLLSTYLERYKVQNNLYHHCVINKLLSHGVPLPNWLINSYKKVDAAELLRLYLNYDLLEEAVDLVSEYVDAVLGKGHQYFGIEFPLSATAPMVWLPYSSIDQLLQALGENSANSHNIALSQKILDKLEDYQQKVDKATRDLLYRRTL
inactive: [1] -0.043 | filanesib -0.003 | zotarolimus 0.017 | idasanutlin 0.004 | alisertib -0.076 | [2] -0.068 | gefitinib 0.033 | [3] 0.037 | lapatinib 0.057 | pictilisib -0.021 | [4] 0.017 | crizotinib -0.014 | [5] 0.034 | [6] -0.027 | duvelisib 0.024 | gandotinib -0.06 | tozasertib 0.078 | [7] 0.007 | doramapimod 0.019 | ispinesib 0.044

MSTO1 (UniProt Q9BUK6)
Chain of UniProt Q9BUK6 (Q9BUK6 whole entry, looked up): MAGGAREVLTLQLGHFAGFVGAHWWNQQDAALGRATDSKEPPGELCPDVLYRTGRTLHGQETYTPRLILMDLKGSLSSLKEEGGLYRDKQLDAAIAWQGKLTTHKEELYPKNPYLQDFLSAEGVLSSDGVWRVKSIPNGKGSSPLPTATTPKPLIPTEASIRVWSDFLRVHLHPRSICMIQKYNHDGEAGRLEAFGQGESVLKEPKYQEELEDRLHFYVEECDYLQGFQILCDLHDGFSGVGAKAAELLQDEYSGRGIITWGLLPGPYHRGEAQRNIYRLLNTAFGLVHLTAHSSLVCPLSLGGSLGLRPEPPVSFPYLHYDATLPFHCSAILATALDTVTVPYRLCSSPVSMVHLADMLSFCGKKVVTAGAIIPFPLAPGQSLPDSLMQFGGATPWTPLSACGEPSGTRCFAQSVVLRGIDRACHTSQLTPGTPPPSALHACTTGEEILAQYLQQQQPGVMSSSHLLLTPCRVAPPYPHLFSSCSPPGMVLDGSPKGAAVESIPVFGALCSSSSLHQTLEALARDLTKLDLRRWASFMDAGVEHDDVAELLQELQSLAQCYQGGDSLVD
inactive: [1] -0.022 | filanesib -0.078 | zotarolimus -0.045 | idasanutlin -0.08 | alisertib 0.007 | [2] 0.024 | gefitinib -0.018 | [3] 0.025 | lapatinib -0.009 | pictilisib 0.021 | [4] -0.014 | crizotinib -0.081 | [5] 0.09 | [6] 0.025 | duvelisib 0.009 | gandotinib -0.003 | tozasertib 0.02 | [7] 0.009 | doramapimod 0.027 | ispinesib -0.053

NT5DC1 (UniProt Q5TFE4)
Chain of UniProt Q5TFE4 (Q5TFE4 whole entry, looked up): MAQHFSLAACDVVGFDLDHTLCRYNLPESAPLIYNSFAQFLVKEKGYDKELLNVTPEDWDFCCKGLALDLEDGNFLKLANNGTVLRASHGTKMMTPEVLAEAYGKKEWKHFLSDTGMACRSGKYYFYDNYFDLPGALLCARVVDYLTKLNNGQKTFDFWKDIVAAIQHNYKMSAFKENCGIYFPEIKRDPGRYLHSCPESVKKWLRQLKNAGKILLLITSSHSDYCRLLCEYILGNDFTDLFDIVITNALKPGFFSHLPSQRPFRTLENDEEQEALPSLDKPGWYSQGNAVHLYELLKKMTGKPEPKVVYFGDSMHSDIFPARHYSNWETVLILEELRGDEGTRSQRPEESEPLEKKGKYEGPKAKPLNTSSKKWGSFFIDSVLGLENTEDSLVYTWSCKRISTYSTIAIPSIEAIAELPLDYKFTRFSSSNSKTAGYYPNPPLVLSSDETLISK
inactive: [1] 0.016 | filanesib -0.067 | zotarolimus 0.019 | idasanutlin -0.122 | alisertib -0.015 | [2] 0.04 | gefitinib 0.018 | [3] 0.02 | lapatinib 0.074 | pictilisib 0.097 | [4] 0.045 | crizotinib 0.071 | [5] 0.046 | [6] -0.052 | duvelisib 0.05 | gandotinib 0.019 | tozasertib 0.004 | [7] -0.038 | doramapimod -0.018 | ispinesib 0.037

MRPS15 (UniProt P82914)
inactive: [1] 0.041 | filanesib 0.145 | zotarolimus 0.095 | idasanutlin -0.265 | alisertib -0.024 | [2] 0.016 | gefitinib -0.054 | [3] 0.024 | lapatinib 0.08 | pictilisib -0.13 | [4] 0.09 | crizotinib -0.092 | [5] 0.022 | [6] 0.072 | duvelisib -0.011 | gandotinib -0.053 | tozasertib -0.046 | [7] 0.067 | doramapimod 0.042
active: ispinesib -0.318

NEDD4 isoform 4 (UniProt P46934)
Chain of UniProt P46934 (P46934 whole entry, looked up): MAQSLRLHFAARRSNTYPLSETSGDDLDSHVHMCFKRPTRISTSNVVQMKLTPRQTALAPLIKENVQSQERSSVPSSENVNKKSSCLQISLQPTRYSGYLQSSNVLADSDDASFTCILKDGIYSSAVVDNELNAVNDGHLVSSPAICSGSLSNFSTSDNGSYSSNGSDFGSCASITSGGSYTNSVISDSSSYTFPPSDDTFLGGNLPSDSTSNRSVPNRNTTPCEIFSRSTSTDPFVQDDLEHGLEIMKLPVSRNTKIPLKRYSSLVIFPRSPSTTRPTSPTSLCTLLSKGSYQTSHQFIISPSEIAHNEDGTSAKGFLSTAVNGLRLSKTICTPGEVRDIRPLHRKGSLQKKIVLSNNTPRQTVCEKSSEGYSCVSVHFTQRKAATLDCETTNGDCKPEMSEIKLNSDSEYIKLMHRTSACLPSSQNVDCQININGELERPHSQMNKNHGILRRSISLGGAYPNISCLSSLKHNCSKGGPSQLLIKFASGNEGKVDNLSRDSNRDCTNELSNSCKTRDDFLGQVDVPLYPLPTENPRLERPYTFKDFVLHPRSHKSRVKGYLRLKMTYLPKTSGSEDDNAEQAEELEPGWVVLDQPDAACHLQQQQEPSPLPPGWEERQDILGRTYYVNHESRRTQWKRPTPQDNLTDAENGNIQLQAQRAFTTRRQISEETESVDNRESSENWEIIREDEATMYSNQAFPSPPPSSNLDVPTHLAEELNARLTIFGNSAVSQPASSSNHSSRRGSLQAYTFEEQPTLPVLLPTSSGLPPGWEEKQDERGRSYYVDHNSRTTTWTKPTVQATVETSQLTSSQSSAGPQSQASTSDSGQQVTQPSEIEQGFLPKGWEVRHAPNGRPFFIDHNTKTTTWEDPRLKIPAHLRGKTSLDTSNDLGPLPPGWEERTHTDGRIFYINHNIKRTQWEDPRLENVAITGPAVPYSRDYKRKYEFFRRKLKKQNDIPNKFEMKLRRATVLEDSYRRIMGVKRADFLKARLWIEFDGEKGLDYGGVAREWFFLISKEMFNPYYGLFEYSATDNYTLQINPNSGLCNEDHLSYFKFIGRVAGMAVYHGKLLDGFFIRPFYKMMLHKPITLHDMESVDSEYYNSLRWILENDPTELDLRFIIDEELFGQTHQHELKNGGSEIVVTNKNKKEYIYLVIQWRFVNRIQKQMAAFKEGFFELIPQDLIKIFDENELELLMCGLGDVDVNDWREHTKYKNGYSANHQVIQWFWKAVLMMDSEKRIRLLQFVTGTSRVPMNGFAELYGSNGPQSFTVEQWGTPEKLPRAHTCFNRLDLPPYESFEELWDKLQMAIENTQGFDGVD
inactive: [1] 0.036 | filanesib -0.02 | zotarolimus 0.064 | idasanutlin -0.042 | alisertib 0.053 | [2] 0.027 | gefitinib 0.074 | [3] -0.029 | lapatinib 0.028 | pictilisib -0.017 | [4] -0.05 | crizotinib -0.081 | [5] 0.095 | [6] -0.039 | duvelisib -0.006 | gandotinib -0.061 | tozasertib 0.093 | [7] -0.009 | doramapimod -0.042 | ispinesib -0.022

OSBP (UniProt P22059)
active: ispinesib 0.216
inactive: [1] -0.018 | filanesib 0.009 | zotarolimus 0.007 | idasanutlin -0.019 | alisertib -0.046 | [2] 0.086 | gefitinib 0.019 | [3] -0.009 | lapatinib 0 | pictilisib 0.004 | [4] -0.015 | crizotinib 0.057 | [5] 0.025 | [6] -0.043 | duvelisib 0.074 | gandotinib -0.025 | tozasertib -0.009 | [7] 0.016 | doramapimod -0.028

NGLY1 (UniProt Q96IV0)
inactive: [1] 0.02 | filanesib 0.043 | zotarolimus -0.012 | idasanutlin 0.112 | alisertib -0.064 | [2] 0.047 | gefitinib 0.076 | [3] -0.128 | lapatinib 0.03 | pictilisib 0.045 | [4] 0.017 | crizotinib -0.079 | [5] -0.01 | [6] 0.093 | duvelisib 0.028 | gandotinib -0.043 | tozasertib 0.048 | [7] 0.032 | doramapimod 0.001 | ispinesib -0.059

NSMCE2 (UniProt Q96MF7)
Chain of UniProt Q96MF7 (Q96MF7 whole entry, looked up): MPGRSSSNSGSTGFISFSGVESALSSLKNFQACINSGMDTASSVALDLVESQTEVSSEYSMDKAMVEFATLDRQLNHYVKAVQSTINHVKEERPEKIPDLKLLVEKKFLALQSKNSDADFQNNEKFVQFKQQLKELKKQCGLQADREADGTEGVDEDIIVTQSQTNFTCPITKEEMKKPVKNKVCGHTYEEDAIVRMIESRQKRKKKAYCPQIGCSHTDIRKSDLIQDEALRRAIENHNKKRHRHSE
inactive: [1] -0.029 | filanesib 0.045 | zotarolimus 0.018 | idasanutlin 0.027 | alisertib -0.076 | [2] 0.018 | gefitinib -0.009 | [3] -0.018 | lapatinib 0.023 | [4] 0.001 | crizotinib 0.051 | [5] -0.038 | [6] -0.024 | duvelisib -0.011 | gandotinib -0.131 | tozasertib 0.043 | [7] -0.042 | doramapimod 0.004 | ispinesib 0.044
active: pictilisib -0.233

NIPSNAP2 (UniProt O75323)
Chain of UniProt O75323 (O75323 whole entry, looked up): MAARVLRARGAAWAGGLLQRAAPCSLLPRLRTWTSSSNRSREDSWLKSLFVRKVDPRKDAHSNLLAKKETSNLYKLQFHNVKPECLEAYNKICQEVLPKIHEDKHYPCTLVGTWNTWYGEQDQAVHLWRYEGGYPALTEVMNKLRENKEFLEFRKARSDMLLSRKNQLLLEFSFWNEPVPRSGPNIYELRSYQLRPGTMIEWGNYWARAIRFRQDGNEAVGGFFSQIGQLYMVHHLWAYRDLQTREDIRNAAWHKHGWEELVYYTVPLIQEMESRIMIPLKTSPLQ
active: lapatinib 0.224
inactive: [1] 0.074 | filanesib -0.065 | zotarolimus 0.008 | idasanutlin -0.022 | alisertib 0.003 | [2] 0.007 | gefitinib 0.045 | [3] -0.038 | pictilisib 0.079 | [4] -0.014 | crizotinib 0.083 | [5] 0.068 | [6] -0.041 | duvelisib 0.019 | gandotinib 0.057 | tozasertib -0.084 | [7] 0.105 | doramapimod -0.106 | ispinesib 0.162

Source: the supplement of paper PMC10849652
